Inconclusive results are not listed. Active and inactive are the calls of the source. Rule for the calls: active = hit-call score of the fitted dose curve at least 0.9, where 1 is the maximum; inconclusive = response in the unintended direction; inactive = score below 0.9.
Each compound was assayed against human Ephrin type-B Receptor 2 (EphB2), EPHB2 (gene 2048) (UniProt P29323) (assay: NVS_ENZ_hEphB2: NovaScreen (NVS) Enzymatic Assay for human Ephrin type-B Receptor 2 (EphB2) (AID 2283156)).
Procedure: NVS_ENZ_hEphB2 is a biochemical, single-readout assay that uses extracted gene-proteins in a cell-free assay. Measurements were taken 1 hour after chemical dosing in a 384-well plate.NVS_ENZ_hEphB2 is one of one assay component(s) measured or calculated from the NVS_ENZ_hEphB2 assay. It is designed to make measurements of enzyme activity, a form of enzyme reporter, as detected with fluorescence intensity signals by Fluorescence and electrophoretic mobility shift technology.Data from the assay component NVS_ENZ_hEphB2 was analyzed into 1 assay endpoint. This assay endpoint, NVS_ENZ_hEphB2, was analyzed in the positive analysis fitting direction relative to DMSO as the negative control and baseline of activity. Using a type of enzyme reporter, loss-of-signal activity can be used to understand changes in the enzymatic activity as they relate to the gene EPHB2. Furthermore, this assay endpoint can be referred to as a primary readout, because this assay has produced multiple assay endpoints where this one serves a enzymatic activity function. To generalize the intended target to other relatable targets, this assay endpoint is annotated to the kinase intended target family, where the subfamily is receptor tyrosine kinase.
Binding assays used specific radioligands (tritiated, iodinated) with non-radioactive competitive displacement ligands in agonist or antagonist protocols (as indicated) and various reference compounds and inhibitors to titrate specific binding to receptors and transporters. Most enzyme assays (CYPs, kinases, phosphatases, proteases, HDACs) used recombinant protein and specific substrates (fluorescence mostly, some colorimetric and radioactive) and inhibitors, followed by a biochemical separation of substrate and product. All assays for the biochemical HTS were initially run in duplicate at a single concentration (10 uM for CYP450 assays and 25 uM for all others). Assay-chemical combinations meeting a pre-defined threshold (e.g., 30% inhibition and other criteria defined below) were then run in singleton concentration-response format with maximum concentration of 20 uM for CYPs and 50 uM for all others. Each assay was run with positive and negative controls, and concurrent controls on every plate. The follow-up (secondary) screen tested active chemical-pairs in concentration series, as well as a few additional assays not tested in the primary screen, some selected negative inactives, and several cases re-run in the concentration series for confirmatory purposes.

human Ephrin type-B Receptor 2 (EphB2), EPHB2 (gene 2048), sequence (P29323 whole entry, looked up): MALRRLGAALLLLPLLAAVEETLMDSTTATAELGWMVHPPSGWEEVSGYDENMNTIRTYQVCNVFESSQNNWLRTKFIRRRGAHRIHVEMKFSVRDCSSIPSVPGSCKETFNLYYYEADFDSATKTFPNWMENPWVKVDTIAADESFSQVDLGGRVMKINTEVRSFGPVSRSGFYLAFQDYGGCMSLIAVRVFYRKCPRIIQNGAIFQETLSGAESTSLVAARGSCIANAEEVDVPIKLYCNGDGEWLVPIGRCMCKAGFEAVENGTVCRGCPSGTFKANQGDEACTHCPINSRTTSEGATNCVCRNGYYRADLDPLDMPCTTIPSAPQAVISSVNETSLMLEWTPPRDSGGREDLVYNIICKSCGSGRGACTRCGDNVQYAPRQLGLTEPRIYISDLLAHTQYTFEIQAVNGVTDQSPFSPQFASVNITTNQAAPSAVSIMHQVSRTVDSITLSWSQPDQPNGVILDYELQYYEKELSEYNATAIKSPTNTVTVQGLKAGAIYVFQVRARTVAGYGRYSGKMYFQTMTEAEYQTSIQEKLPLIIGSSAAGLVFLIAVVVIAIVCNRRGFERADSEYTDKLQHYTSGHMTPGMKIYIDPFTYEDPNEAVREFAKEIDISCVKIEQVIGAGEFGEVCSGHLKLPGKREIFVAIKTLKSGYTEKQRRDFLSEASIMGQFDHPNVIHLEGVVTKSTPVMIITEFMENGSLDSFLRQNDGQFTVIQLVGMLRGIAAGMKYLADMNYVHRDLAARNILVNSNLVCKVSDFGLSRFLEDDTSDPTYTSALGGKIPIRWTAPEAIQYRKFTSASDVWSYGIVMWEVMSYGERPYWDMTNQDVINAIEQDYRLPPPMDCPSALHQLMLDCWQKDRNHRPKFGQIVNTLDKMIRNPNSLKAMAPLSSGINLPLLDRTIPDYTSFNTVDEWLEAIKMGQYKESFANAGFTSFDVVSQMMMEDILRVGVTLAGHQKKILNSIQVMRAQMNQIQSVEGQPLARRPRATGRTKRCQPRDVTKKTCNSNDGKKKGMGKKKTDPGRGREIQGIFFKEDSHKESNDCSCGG

Row | SMILES | outcome | AC50
1 | Clc1nc(Cl)c(Cl)c(Cl)c1Cl | inactive | 
2 | COCCO | inactive | 
3 | CC(C)(c1ccc(O)cc1)c1ccc(O)cc1 | inactive | 
4 | CN(C)C(=O)NC1(c2ccccc2)CCN(CCC[C@]2(c3ccc(Cl)c(Cl)c3)CCCN(C(=O)c3ccccc3)C2)CC1 | inactive | 
5 | COc1cc(C(=O)NC2CCN(C)CC2)ccc1Nc1ncc2c(n1)N(C1CCCC1)CC(F)(F)C(=O)N2C | inactive | 
6 | Oc1ccc(C(c2ccc(O)cc2)C(Cl)(Cl)Cl)cc1 | inactive | 
7 | CCOC(=O)CC(CC(=O)OCC)(OC(C)=O)C(=O)OCC | inactive | 
8 | CCCCCCC(C)OC(=O)COc1nc(F)c(Cl)c(N)c1Cl (stereo unspecified) | inactive | 
9 | Cc1ccc(N)cc1O | inactive | 
10 | CCCCCCCC/C=C\CCCCCCCC(=O)OC[C@@H](O)[C@H]1OC[C@H](O)[C@H]1O |  | 6.52 µM (active)
11 | Cc1[nH]nc2c1N=C(c1ccccc1Cl)c1cc([N+](=O)[O-])ccc1N2 | inactive | 

— PubChem BioAssay (EPA / NIEHS)
